# Measurements reported in PubChem BioAssay.
# Unmarked numbers belong to inactive results. Entries that show only a call come without a potency. For some of these results: Potency and affinity values are given separately. Calls of active or inactive are those of the source. Unless noted, how the calls were made is not given here.
# What was measured:
# [1] = antimalarial activity against Dd2 strain (AID 2302;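 active means growth inhibition above 50% at the single 2 µM test dose, taken to imply half-maximal potency below 2 µM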); conditions: P. falciparum Dd2 in RBCs, LDH growth readout, 72 h; at 2 µM; active compounds read high
# [2] = HepG2 cytotoxicity, primary screen, cytotoxicity control for P. falciparum antimalarial project, cell-based, ATP luminescence (AID 2303;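 active means inhibition above 50%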); conditions: HepG2 viability, 24-48 h, at 10 µM, active compounds read high
# [3] = target: L-lactate dehydrogenase (Plasmodium falciparum (isolate CDC / Honduras)) (UniProt Q27743); experiment: PfLDH activity inhibition – cell lysate, 3D7 strain, counter-screen for P. falciparum growth inhibition project (AID 2304); conditions: P. falciparum 3D7 crude extract, LDH APAD/NBT absorbance; at 2 µM; active compounds read high
# [4] = inhibition of 3D7 malaria parasite growth – strain 3D7 (AID 2306); conditions: P. falciparum 3D7 erythrocytic growth, LDH absorbance, 72 h; at 2 µM; active compounds read high
# [5] = target: Calcium-dependent protein kinase 1 (Plasmodium falciparum (isolate 3D7)) (UniProt P62344); experiment: PfCDPK1 kinase inhibitors, biochemical, TCAMS library (AID 1159585; cut-off not given, nearly all actives have IC50 up to about 0.98 µM;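 further: inhibitors leave more ATP so luminescence rises with inhibition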); conditions: recombinant PfCDPK1, Kinase-Glo ATP depletion luminescence
# [6] = target: Plasmodium falciparum protein kinase 6 (PK6, PF3D7_1337100) (UniProt Q8IDW1); experiment: PfPK6 kinase inhibitors, biochemical, TCAMS library (AID 1159586); conditions: recombinant PfPK6, Kinase-Glo ATP depletion luminescence
# [7] = target: Protein kinase 7 (PK7), Plasmodium falciparum 3D7 (PF3D7_0213400) (UniProt Q7YTF7); experiment: inhibition of Plasmodium PK7 catalytic activity – biochemical, TCAMS antimalarial set, Kinase-Glo luminescence (AID 1159587); conditions: recombinant PfPK7, Kinase-Glo ATP depletion luminescence
# [8] = target: Calcium-dependent protein kinase 4 (Plasmodium falciparum (isolate 3D7)) (UniProt Q8IBS5); experiment: PfCDPK4 kinase inhibitors, biochemical, TCAMS library (AID 1159588; cut-off not given, nearly all actives have IC50 up to about 0.91 µM); conditions: recombinant PfCDPK4, Kinase-Glo ATP depletion luminescence
# Sequence of Calcium-dependent protein kinase 4 (Plasmodium falciparum (isolate 3D7)) (Q8IBS5 whole entry, looked up): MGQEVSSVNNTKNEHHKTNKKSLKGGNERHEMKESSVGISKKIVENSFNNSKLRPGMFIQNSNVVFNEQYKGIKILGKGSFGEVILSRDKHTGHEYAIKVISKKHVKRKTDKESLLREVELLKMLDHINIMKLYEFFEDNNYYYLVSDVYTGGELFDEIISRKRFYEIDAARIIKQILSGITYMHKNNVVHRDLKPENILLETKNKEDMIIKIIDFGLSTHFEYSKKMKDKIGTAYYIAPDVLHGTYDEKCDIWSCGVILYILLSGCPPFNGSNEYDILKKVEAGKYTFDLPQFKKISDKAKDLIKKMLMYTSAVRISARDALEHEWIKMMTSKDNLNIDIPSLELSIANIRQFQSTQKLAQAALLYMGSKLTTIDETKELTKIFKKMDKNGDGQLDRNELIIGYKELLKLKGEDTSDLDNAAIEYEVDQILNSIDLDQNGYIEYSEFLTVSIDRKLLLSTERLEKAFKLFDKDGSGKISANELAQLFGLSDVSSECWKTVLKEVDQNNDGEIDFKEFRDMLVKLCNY
# Sequence of Plasmodium falciparum protein kinase 6 (PK6, PF3D7_1337100) (Q8IDW1 1-305): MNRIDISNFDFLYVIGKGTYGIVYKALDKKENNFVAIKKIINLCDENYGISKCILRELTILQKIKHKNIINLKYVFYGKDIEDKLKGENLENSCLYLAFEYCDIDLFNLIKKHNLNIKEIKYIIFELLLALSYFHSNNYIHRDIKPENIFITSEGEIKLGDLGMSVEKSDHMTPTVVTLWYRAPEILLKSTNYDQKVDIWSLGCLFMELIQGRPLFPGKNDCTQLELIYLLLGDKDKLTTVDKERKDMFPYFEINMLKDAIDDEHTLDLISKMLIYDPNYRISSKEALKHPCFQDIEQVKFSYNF
# Sequence of Calcium-dependent protein kinase 1 (Plasmodium falciparum (isolate 3D7)) (P62344 whole entry, looked up): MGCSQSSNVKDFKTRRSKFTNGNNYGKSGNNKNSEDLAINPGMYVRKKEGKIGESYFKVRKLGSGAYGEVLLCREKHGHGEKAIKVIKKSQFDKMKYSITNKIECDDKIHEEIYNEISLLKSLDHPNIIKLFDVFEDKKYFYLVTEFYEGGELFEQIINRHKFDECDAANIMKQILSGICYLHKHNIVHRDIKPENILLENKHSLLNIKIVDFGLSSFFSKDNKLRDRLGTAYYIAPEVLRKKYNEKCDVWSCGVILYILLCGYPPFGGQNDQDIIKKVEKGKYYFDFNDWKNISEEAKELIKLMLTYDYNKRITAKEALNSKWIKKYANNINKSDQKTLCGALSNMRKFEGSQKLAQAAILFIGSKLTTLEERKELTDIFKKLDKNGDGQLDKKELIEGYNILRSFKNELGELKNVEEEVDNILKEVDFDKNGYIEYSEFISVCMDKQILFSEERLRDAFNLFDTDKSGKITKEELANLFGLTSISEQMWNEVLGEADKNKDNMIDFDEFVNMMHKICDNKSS
# Sequence of L-lactate dehydrogenase (Plasmodium falciparum (isolate CDC / Honduras)) (Q27743 whole entry, looked up): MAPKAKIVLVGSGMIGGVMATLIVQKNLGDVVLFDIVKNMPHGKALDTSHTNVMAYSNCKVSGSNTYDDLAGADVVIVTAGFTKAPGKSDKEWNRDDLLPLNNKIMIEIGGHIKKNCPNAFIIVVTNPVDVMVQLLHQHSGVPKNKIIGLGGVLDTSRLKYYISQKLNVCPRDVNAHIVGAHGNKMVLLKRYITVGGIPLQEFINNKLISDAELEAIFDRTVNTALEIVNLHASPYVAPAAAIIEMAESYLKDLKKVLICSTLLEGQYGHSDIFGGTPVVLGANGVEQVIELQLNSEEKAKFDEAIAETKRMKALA
# Sequence of Protein kinase 7 (PK7), Plasmodium falciparum 3D7 (PF3D7_0213400) (Q7YTF7 1-343): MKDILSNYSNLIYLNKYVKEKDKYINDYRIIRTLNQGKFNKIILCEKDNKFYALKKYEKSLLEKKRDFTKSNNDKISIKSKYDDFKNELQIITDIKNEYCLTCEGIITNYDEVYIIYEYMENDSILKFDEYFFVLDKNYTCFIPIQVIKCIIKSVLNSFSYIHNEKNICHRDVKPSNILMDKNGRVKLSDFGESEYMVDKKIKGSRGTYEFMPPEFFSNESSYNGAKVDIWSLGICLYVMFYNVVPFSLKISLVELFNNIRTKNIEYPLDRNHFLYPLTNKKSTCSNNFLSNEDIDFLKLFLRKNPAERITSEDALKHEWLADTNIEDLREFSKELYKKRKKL
SMILES,growth inhibition [1],inhibition [2],inhibition [3] [%],growth inhibition [4],outcome [5],outcome [6],outcome [7],outcome [8]
CN(C)CCN(C)Cc1ccc(-c2ccc3c(Nc4ccc(Oc5ccccn5)cc4)ccnc3c2)o1,100% (active),16%,6,100% (active),inactive,inactive,inactive,inactive
Cc1cc(-c2nc3cncc(-c4cccc(CN5CCCC5Cc5cccnc5)c4)c3n2C)nn1C (stereo not drawn),73% (active),-7%,-1,83% (active),inactive,inactive,inactive,inactive
Cc1nc(-c2ccc(-c3ccc(C(=O)Nc4ccc(I)c(OCCN5CCCC5)c4)cc3)c(C)c2)no1,35%,96% (active),-1,95% (active),inactive,inactive,inactive,inactive
COc1cc2nc(N3CCC(CNC(=O)c4ccc(-c5ccc(O)cc5)cc4)CC3)nc(N)c2cc1OC,78% (active),34%,-2,102% (active),inactive,inactive,inactive,inactive
COc1ccc2nccc([C@@H](O)CN3CCC(NS(=O)(=O)c4cc5c(cc4Cl)SCC(=O)N5)CC3)c2c1,0%,5%,0,88% (active),inactive,inactive,inactive,inactive
COc1ccc(NC(=O)CCNc2ccnc(NCCc3ccc(F)cc3)n2)cc1,5%,4%,-3,94% (active),inactive,inactive,inactive,inactive
CCCCn1c(Sc2ccc(C#N)c([N+](=O)[O-])c2)nnc1-c1ccc(OC)cc1,61% (active),12%,0,93% (active),inactive,inactive,inactive,inactive
N#Cc1c(N2CCN(c3ccc(F)cc3)CC2)nc(N)c2c(N)nc3c(c12)CC(=O)N3C1CC1,82% (active),2%,-8,95% (active),inactive,inactive,inactive,inactive
O=C(NCCN1CCCCC1)c1ccc(CNC(=O)c2ccc(O)c(-c3cccc(C(F)(F)F)c3)c2)cc1,47%,3%,1,94% (active),inactive,inactive,inactive,inactive
CN(C)CCNCc1ccc(-c2ccc3c(Nc4ccc(F)cc4Cl)ccnc3c2)o1,100% (active),31%,-9,100% (active),inactive,inactive,inactive,inactive
CO/C(=C\C=C\c1cc2cc(Cl)c(Cl)cc2[nH]1)C(=O)NCCCN1CC(C)N(C)CC1C (stereo not drawn),73% (active),38%,-2,92% (active),inactive,inactive,inactive,inactive
O=C(/C=C/c1ccc(Cl)c(Cl)c1)N1CCN(C(=O)Nc2ccc(F)c(Cl)c2)CC1,87% (active),19%,-6,97% (active),inactive,inactive,inactive,inactive
Cc1ccc(C2=NNC3(S2)C(=O)Nc2ccc(C)cc23)cc1 (stereo not drawn),89% (active),35%,6,95% (active),inactive,inactive,inactive,inactive
COc1cccc(OC)c1C(=O)Nc1cccc(-c2nn3ccccc3c2-c2ccnc(Nc3cccc(F)c3)n2)c1,38%,3%,8,95% (active),inactive,inactive,inactive,inactive
O=C(/C=C/c1ccc(Cl)c(Cl)c1)NCCCCCN1CCC(NC(=O)Nc2ccc(F)c(Cl)c2)CC1,11%,98% (active),5,100% (active),inactive,inactive,inactive,inactive
O[C@@H](c1cccc2ccccc12)[C@@H]1CN(CCc2ccccc2)CC[C@@]1(O)c1ccccc1,101% (active),-2%,-2,99% (active),inactive,inactive,inactive,inactive
CCCNCc1ccc(-c2ccc(CN(CC3CCCO3)C(=O)C3CC(=O)c4ccccc43)cc2)nc1 (stereo not drawn),65% (active),0%,3,101% (active),inactive,inactive,inactive,inactive
O=[N+]([O-])c1ccc2c(c1)c1ccccc1n2Cc1ccccc1O,84% (active),-2%,0,93% (active),inactive,inactive,inactive,inactive
CCCCCCc1cc(OC)c(OC)cc1C(C)Nc1ccnc2cc(Cl)ccc12 (stereo not drawn),79% (active),6%,-4,95% (active),inactive,inactive,inactive,inactive
CCn1cnc2c(N3CCCS3(=O)=O)cc(C(=O)N[C@@H](Cc3ccccc3)[C@H](O)CNC(C)(C)c3cccc(C(F)(F)F)c3)cc21,97% (active),9%,-1,99% (active),inactive,inactive,inactive,inactive
CNCc1cccc2[nH]c(-c3ccc(Cc4cc(Cl)ccc4OCC(C)C)o3)nc12,23%,20%,0,97% (active),inactive,inactive,inactive,inactive

SMILES,growth inhibition [1],inhibition [2],inhibition [3] [%],growth inhibition [4],outcome [5],outcome [6],outcome [7],outcome [8]
C=CCC(CC=C)N1C(=O)C(c2ccccc2)(c2ccccc2)N=C1N,97% (active),35%,-3,98% (active),inactive,inactive,inactive,inactive
C=CCOC(=O)N1CCC(CNCc2cccc(-c3ccc(-c4nc5c(C)cccc5[nH]4)s3)c2)C1 (stereo not drawn),82% (active),11%,-6,101% (active),inactive,inactive,inactive,inactive
Cc1cc(C2CCN(CCCCNC(=O)c3ccc(-c4ccc(C(F)(F)F)cc4)cc3)CC2)c(C)cc1OCC(N)=O,44%,34%,-7,91% (active),inactive,inactive,inactive,inactive
Cc1ccc2nc(-c3cc(-c4cccc(CCN5CCOCC5)c4)cnc3N)[nH]c2c1,99% (active),50% (active),-5,101% (active),inactive,inactive,inactive,inactive
COc1cc2c(cc1S(=O)(=O)c1ccc(COc3ccc(C(F)(F)F)cc3)cc1)CNCC2,89% (active),32%,5,103% (active),inactive,inactive,inactive,inactive
CCCCCCCc1c(C)[nH]c2cc(OC)ccc2c1=O,98% (active),5%,-5,99% (active),inactive,inactive,inactive,inactive
CCOc1ccc(-c2noc(-c3c[nH]c4ccccc4c3=O)n2)cc1,93% (active),-7%,-3,99% (active),inactive,inactive,inactive,inactive
COc1ccc(Nc2nc(NC3CCCC3)cc(-c3ccc(OC)cc3)n2)cc1,15%,12%,2,86% (active),inactive,inactive,inactive,inactive
COc1ccc2c(NN=Cc3ccc(N(C)C)cc3)ccnc2c1,100% (active),12%,-1,102% (active),inactive,inactive,inactive,inactive
COc1cc(OC)cc(C(=O)N2CCOC(CCN3CCC(c4ccccc4)CC3)(c3ccc(Cl)c(Cl)c3)C2)c1 (stereo not drawn),61% (active),13%,1,85% (active),inactive,inactive,inactive,inactive
Brc1ccccc1CNc1ccnc(NCCn2ccnc2)n1,33%,72% (active),4,99% (active),inactive,inactive,inactive,inactive
CC(C)NCc1ccc(-c2cccc(CN3CCC(c4ccccc4)CC3)c2)c(C(=O)NCC2CCCCC2)c1,76% (active),42%,-5,98% (active),inactive,inactive,inactive,inactive
COc1ccc2nccc([C@@H](O)CN3CCC(NCc4ccc5c(c4)N(C)C(=O)CO5)CC3)c2c1,95% (active),-3%,6,101% (active),inactive,inactive,inactive,inactive
COc1cc(NC(=O)c2sc(-c3ccc(Cl)cc3)cc2NC(=O)CN2CCCC2)ccc1OCCN1CCCC1,79% (active),29%,3,86% (active),inactive,inactive,inactive,inactive
Cc1cccc2[nH]c(-c3ccc(-c4cccc(CN5CCN(c6ccncc6)CC5)c4)cc3)nc12,99% (active),50% (active),7,101% (active),inactive,inactive,inactive,inactive
CCCC(=O)NC(NC(=S)Nc1ccc([N+](=O)[O-])cc1)C(Cl)(Cl)Cl (stereo not drawn),14%,10%,4,93% (active),inactive,inactive,inactive,inactive
CO/C(=C\C=C\c1cc2cc(Cl)c(Cl)cc2[nH]1)C(=O)NCCCN1CCN(c2cccc(O)c2)CC1,100% (active),46%,-2,91% (active),inactive,inactive,inactive,inactive
c1cn(-c2ccc(CNc3nccc(Nc4ccc(OCCN5CCOCC5)cc4)n3)cc2)cn1,3%,2%,-2,100% (active),inactive,inactive,inactive,inactive
O=C(CCn1cncn1)N1CCCC(c2[nH]c3ccccc3c2-c2ccncc2)C1 (stereo not drawn),79% (active),1%,-1,97% (active),inactive,inactive,inactive,inactive
OC(CNC1CCCCC1)Cn1c2ccc(Br)cc2c2cc(Br)ccc21 (stereo not drawn),100% (active),10%,3,98% (active),inactive,inactive,inactive,inactive
